In PubChem BioAssay (NCATS):
Records with an inconclusive call do not appear. Active and inactive are the calls of the source. Unless noted, calls come from the whole dose curve; as a rule, active = well fitted curve in the direction sought with a large enough effect; inconclusive = small, poorly fitted or top-dose-only effect, or another doubt; inactive = no such curve, though single readings can be large; an effect the other way counts as inactive or inconclusive.

Columns and labels:
[1] = target: Cytochrome P450 2D6 (Homo sapiens) (UniProt P10635); experiment: Cytochrome P450 family 2 subfamily D member 6 (CYP2D6) small molecule antagonists: luciferase biochemical (cell-free) qHTS assay (AID 1645840; active = well fitted curve in the direction sought with a large enough effect in the repeat runs; an effect the other way counts as inactive or inconclusive; note: nearly all actives have a fitted effect of over 55% in size; note: potency is the fitted concentration of half-maximal effect; for activity change, negative = inhibition: % is set by controls: 0 for no effect and ±100 for the full control effect); conditions: P450-Glo CYP2D6 enzyme, luciferin luminescence, 1 h; series mostly up to 57.4 µM
Cytochrome P450 2D6 (Homo sapiens), sequence (P10635 whole entry, looked up): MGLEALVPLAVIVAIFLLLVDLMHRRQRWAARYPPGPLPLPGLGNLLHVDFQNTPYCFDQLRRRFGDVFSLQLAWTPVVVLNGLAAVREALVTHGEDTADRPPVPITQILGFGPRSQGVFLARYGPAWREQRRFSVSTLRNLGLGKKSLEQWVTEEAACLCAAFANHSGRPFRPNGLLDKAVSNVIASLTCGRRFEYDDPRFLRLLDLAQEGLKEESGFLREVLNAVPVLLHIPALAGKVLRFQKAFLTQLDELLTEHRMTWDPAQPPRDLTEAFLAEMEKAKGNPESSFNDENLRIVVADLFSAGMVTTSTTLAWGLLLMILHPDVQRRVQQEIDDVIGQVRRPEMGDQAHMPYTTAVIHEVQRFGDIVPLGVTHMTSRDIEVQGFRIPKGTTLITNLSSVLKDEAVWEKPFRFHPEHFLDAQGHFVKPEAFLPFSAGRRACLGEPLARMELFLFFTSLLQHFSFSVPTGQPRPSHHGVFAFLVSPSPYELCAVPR
How it was run: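 P450-Glo CYP2D6 system: proluciferin substrate converted by enzyme to luciferin, read by luminescence proportional to activity. Enzyme-substrate mix with compound 10 min at room temperature, then NADPH regeneration 1 h before detection reagent.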

[2] = Confirmation and Secondary Assay for Modulators of Hemoglobin Beta Chain Splicing at IVS2 654 locus (AID 910); conditions: HeLa EGFP-654 splicing reporter, GFP fluorescence, 48 h; series mostly up to 46.1 µM;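 note: per-well total GFP intensity by laser scanning cytometry after 2-day treatment; % of control where 0% means no effect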
How it was run: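 HeLa cells stably carrying EGFP interrupted by mutant beta-globin IVS2-654 intron (CMV-driven) were treated with compound for 2 days at 37C; corrected splicing was scored as total peak GFP intensity per well (488 nm excitation, 500-520 nm emission).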

[3] = Confirmation and Secondary Assay for Modulators of Hemoglobin Beta Chain Splicing at IVS2 705 locus (AID 930); conditions: HeLa EGFP-705 splicing reporter, GFP fluorescence, 48 h; series mostly up to 46.1 µM;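 note: HeLa cells stably expressing the EGFP-705 splicing reporter; GFP fluorescence per well restored by corrected splicing of the IVS2-705 intron in EGFP; % of control where 0% means no effect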
How it was run: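 Splice-correction reporter: EGFP cDNA split by beta-globin intron 2 bearing the 705 mutation, stably in HeLa. Compound incubation 2 days, 37C; fluorescent objects 5-250 µm summed per well.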

[4] = qHTS Assay for Lipid Storage Modulators (AID 1519; calls by dose curve; for activity change, negative = inhibition: % is set by controls: 0 for no effect and ±100 for the full control effect); conditions: Drosophila S3 cells, BODIPY lipid droplet/cell ratio, laser cytometry, cells loaded with oleic acid; for activity change, negative = inhibition: at 57.5 µM (top of the series)
How it was run: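 Cells seeded at 5,000 per well were treated with compounds over a concentration series and loaded with oleic acid (400 uM, as added). Lipid droplet fluorescence (488 nm excitation, 500-530 nm channel) was read by laser-scanning cytometry and normalized to 20 uM Triacsin C.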

[5] = measured here: cell count channel max response
[6] = measured here: lipid channel max response

SMILES: CC(=O)c1ccc(NC(=O)C2CCN(c3nnc(C)c4c(C)n(-c5ccccc5)nc34)CC2)cc1
- Potency [1]: 12 µM (active)

SMILES: C=CCCCCCCCCCCCC(O)CC(O)COC(C)=O (centres undefined)
- Potency [2]: inactive
- Potency [3]: inactive
- activity change, negative = inhibition [4]: 12.3% (inactive)
- max response [4, 5]: 4.88%
- max response [4, 6]: 15.5%

SMILES: CC(=O)C1(O)Cc2c(O)c3c(c(O)c2C(OC2CC(N)C(O)C(C)O2)C1)C(=O)c1ccccc1C3=O (centres undefined)
- Potency [1]: 12 µM (active)

SMILES: CC(=O)OCC1OC(Oc2cc(OC(C)=O)c3c(=O)cc(-c4ccc(OC(C)=O)cc4)oc3c2)[C@@H](OC(C)=O)C(OC(C)=O)C1OC(C)=O (some centres undefined)
- Potency [2]: inactive
- Potency [3]: inactive
- activity change, negative = inhibition [4]: -3.32% (inactive)
- max response [4, 5]: -1.21%
- max response [4, 6]: -5.92%

SMILES: CC(CN(C)C)CN1c2ccccc2Sc2ccccc21 (centres undefined)
- Potency [2]: inactive
- Potency [3]: inactive
- activity change, negative = inhibition [4]: 6.07% (inactive)
- max response [4, 5]: -0.564%
- max response [4, 6]: 10.9%

SMILES: CC1(C#N)CCN(c2c(C(=O)N3CCN(C(=O)C4CC4)CC3)cnc3ccc(Cl)cc23)CC1
- Potency [1]: inactive

SMILES: CC1(C)C2(Cl)C(Cl)C(Cl)C(Cl)(C(Cl)Cl)C1(Cl)C2Cl (centres undefined)
- Potency [2]: inactive
- Potency [3]: inactive
- activity change, negative = inhibition [4]: 3.3% (inactive)
- max response [4, 5]: 3.76%
- max response [4, 6]: 3.86%

SMILES: CCc1ccc(C(=O)c2cn(CC(=O)Nc3ccc(OC)c(OC)c3)c3ccc(C)cc3c2=O)cc1
- Potency [1]: inactive

SMILES: CCc1ccc(CNC(=O)C2CCCN(c3nnc(C)c4c(C)n(-c5ccc(OC)cc5)nc34)C2)cc1 (centres undefined)
- Potency [1]: 7.56 µM (active)

SMILES: Fc1ccc([C@H]2CCNCC2COc2ccc3c(c2)OCO3)cc1 (some centres undefined)
- Potency [2]: inactive
- Potency [3]: inactive
- activity change, negative = inhibition [4]: 12.8% (inactive)
- max response [4, 5]: -0.955%
- max response [4, 6]: 14.7%

SMILES: COC(=O)[C@H]1C(OC)[C@@H](OC(=O)c2cc(OC)c(OC)c(OC)c2)C[C@@H]2CN3CCc4c([nH]c5cc(OC)ccc45)[C@H]3C[C@H]21 (some centres undefined)
- Potency [3]: inactive
- activity change, negative = inhibition [4]: 8.9% (inactive)
- max response [4, 5]: 4.56%
- max response [4, 6]: 13.7%

SMILES: O=C(Nc1cccc(Cl)c1)Nc1ccccc1OCc1cc(=O)n2ccccc2n1
- Potency [1]: inactive

SMILES: CCC(C)(C)C(=O)OC1CC(C)C=C2C=CC(C)C(CCC3CC(O)CC(=O)O3)C21 (centres undefined)
- Potency [2]: inactive
- Potency [3]: inactive
- activity change, negative = inhibition [4]: -9% (inactive)
- max response [4, 5]: 2.37%
- max response [4, 6]: -4.92%

SMILES: CCc1ccc(CN(Cc2ccco2)C(=O)COc2ccccc2Cl)cc1
- Potency [1]: 7.56 µM (active)

SMILES: COc1ccc(C(=O)Oc2ccc(C(c3c(C)[nH][nH]c3=O)c3c(C)[nH][nH]c3=O)cc2)cc1
- Potency [1]: inactive

SMILES: C[S+](=O)([O-])Nc1ccc(-c2ccc3nc(-c4ccc(OC(F)(F)F)cc4)[nH]c3c2)cc1
- Potency [1]: inactive

SMILES: CC(=O)N[C@@H](Cc1c[nH]c2ccccc12)C(=O)O
- Potency [2]: inactive
- Potency [3]: inactive
- activity change, negative = inhibition [4]: 5.86% (inactive)
- max response [4, 5]: 17.1%
- max response [4, 6]: 24.9%

SMILES: CN1CCCC1c1cccnc1 (centres undefined)
- Potency [2]: inactive
- Potency [3]: inactive
- activity change, negative = inhibition [4]: 7.69% (inactive)
- max response [4, 5]: 11.9%
- max response [4, 6]: 23.7%

SMILES: Cc1cn(C2CC(N=[N+]=[N-])C(CO)O2)c(=O)[nH]c1=O (centres undefined)
- Potency [2]: inactive
- Potency [3]: inactive
- activity change, negative = inhibition [4]: 9.63% (inactive)
- max response [4, 5]: 4.71%
- max response [4, 6]: 18.1%

SMILES: CN1CCCC1CCO[C@@](C)(c1ccccc1)c1ccc(Cl)cc1 (some centres undefined)
- Potency [2]: inactive
- Potency [3]: inactive
- activity change, negative = inhibition [4]: -9.48% (inactive)
- max response [4, 5]: -21.6%
- max response [4, 6]: -28.2%

SMILES: CC(=O)OC1CC2C(C)(C)C(O)CCC2(C)C2CC[C@]3(C)C(=CC(=O)OC3c3ccoc3)C12C (some centres undefined)
- Potency [2]: inactive
- Potency [3]: inactive
- activity change, negative = inhibition [4]: -0.0065% (inactive)
- max response [4, 5]: -9.39%
- max response [4, 6]: -0.419%

SMILES: Cc1cc(C)cc(NC(=O)Cn2c(=O)n(-c3ccc(C)c(C)c3)c(=O)c3oc4ccccc4c32)c1
- Potency [1]: 0.425 µM (active)

SMILES: COc1cc(O)c(C(=O)c2ccccc2)cc1O
- Potency [2]: inactive
- Potency [3]: inactive
- activity change, negative = inhibition [4]: 2.59% (inactive)
- max response [4, 5]: 7.29%
- max response [4, 6]: 11.7%
